# An excerpt weighted towards active compounds, which were near 19% of everything screened.
# HT1080NT lethal: kills 2HG-producing HT-1080-NT fibrosarcoma cells; 360,000 compounds, 1.6% hits; HT-1080-NT fibrosarcoma viability, CellTiter-Glo ATP luminescence, 48 h; Potency, µM (doses to about 46.1 µM), inactives show top-dose activity, negative = less viability, hits mostly cytotoxic;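 note: NT is the 2HG producing partner of a matched IDH1 knockdown line; 0% = DMSO-treated cells and -100% = media-only wells without cells; nearly all actives have a fitted effect of over 55% in size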
#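 Luminescent CellTiter-Glo readout after 48 hours of compound exposure at 37 degrees C defined viability of HT-1080-NT cells. Activity was normalized to DMSO wells and cell-free media wells; concentration-response curves were fitted and assigned curve classes.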
# KB-3-1 cytotox: kills parental KB-3-1 adenocarcinoma cells. KB-3-1 viability, CellTiter-Glo ATP luminescence, 72 h. Potency, µM (doses to about 46.1 µM), most hits filed as cytotoxic. 400,000 compounds, 1.4% hits. AID 1347075; note: nearly all actives have a fitted effect of over 60% in size
#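 Parental KB-3-1 viability, qHTS format: 72 h compound exposure, 37 °C; CellTiter-Glo; media-only wells and DMSO plates as controls; concentration-effect fits on corrected data.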
# DT40 TDP1 no CPT: qHTS for Inhibitors of human tyrosyl-DNA phosphodiesterase 1 (TDP1): qHTS in cells in absence of CPT. DT40 Tdp1-/- hTDP1 cells, no CPT, ATP luminescence, 48 h. Potency, µM (series often up to 46.2 µM), for inactives: top-dose activity change, negative = growth inhibition, usual class: inhibitors. 420,000 compounds, 15% hits; note: nearly all actives have a fitted effect of over 55% in size
#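 DT40 Tdp1-/-;hTDP1 cells, no CPT (DMSO vehicle only), 400 cells/well; compounds pin-transferred; ≥48 hr, 37 °C; CellTiter-Glo 30 min RT dark, luminescence read.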
# DT40 TDP1 CPT: growth inhibition of DT40 Tdp1-/-;hTDP1 cells with camptothecin (screen for TDP1 inhibitors). 420,000 compounds, 12% hits. chicken DT40 Tdp1-/-;hTDP1 cells + 20 nM CPT, ATP luminescence, 48 h. Potency, µM (titrated, usually from 46.2 µM), without a hit: top-dose activity change, negative = growth inhibition, most hits filed as inhibitors; note: nearly all actives have a fitted effect of over 55% in size
#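 Chicken DT40 Tdp1-/- cells complemented with human TDP1, 400 cells/well, exposed to compounds plus 20 nM camptothecin for at least 48 h at 37 C; viability read as ATP content by CellTiter-Glo luminescence.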
# KB-V1 MDR tox: kills drug-selected multidrug resistant KB-V1 cells | KB-V1 MDR cells viability, CellTiter-Glo, 72 h | Potency, µM (doses to about 46.1 µM), most hits filed as cytotoxic | 400,000 compounds, 3.4% hits | AID 1347076; note: nearly all actives have a fitted effect of over 60% in size
#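 KB-V1, DMEM (no phenol red) + 10% FBS; cpd pin-transferred, titration series; 72 h, 37 degrees C; CellTiter-Glo, luminescence. Data normalized, curve-fit.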
# HT1080 IDH1KD tx: HT-1080 IDH1 knockdown cell toxicity (counter line); HT-1080 IDH1 knockdown viability, ATP luminescence, 48 h; Potency, µM (doses to about 46.1 µM), for the others: at the highest dose activity, negative = toxicity, most hits filed as cytotoxic; 360,000 compounds, 2% hits; AID 686971;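 note: 0% = DMSO wells and -100% = cell-free medium wells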
#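 In this qHTS, HT-1080 cells depleted of IDH1 are exposed for 48 h at 37 °C to compound titrations. Toxicity is scored from CellTiter-Glo luminescence, with DMSO as full viability and medium alone as none.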
# * = called active by the depositor; i = inactive; ? = inconclusive; nt = no result shown. Calls come from the whole dose curve; as a rule, active = well fitted curve in the direction sought with a large enough effect; inconclusive = small, poorly fitted or top-dose-only effect, or another doubt; inactive = no such curve, though single readings can be large; an effect the other way counts as inactive or inconclusive. Unless noted, % is set by controls: 0 for no effect and ±100 for the full control effect; potency is the fitted concentration of half-maximal effect.
SMILES,HT1080NT lethal,KB-3-1 cytotox,DT40 TDP1 no CPT,DT40 TDP1 CPT,KB-V1 MDR tox,HT1080 IDH1KD tx
O=C(O)c1cccc(-c2csc(C(O)c3ccccc3)n2)c1 (stereo unspecified),1.6%,i,0.9%,-3.3%,i,20.0%
CC1(C(=O)NCc2cccc(C(F)(F)F)c2)CCN1Cc1cc2ccccc2o1 (stereo unspecified),?,i,18.4µM*,25.9µM*,i,?
O=S(=O)(/N=C(/Sc1ccccc1)c1ccccc1)c1ccc(Cl)cc1,nt,?,15.8µM*,?,?,nt
COc1cc(C23CCCN(CCC(C(C)(C)C)C2)C32OCCO2)cc(OC)c1OC (stereo unspecified),-27.2%,i,23.1µM*,?,i,-14.8%
COCCN(Cc1cc2cc(C)ccc2nc1Cl)C(=O)Nc1ccccc1C,-1.1%,i,15.8µM*,16.4µM*,?,7.1%
CCOC(=O)c1cc(S(=O)(=O)NCc2ccccc2)[nH]n1,nt,i,-5.5%,-9.3%,i,nt
O=c1cc(-c2ccccc2)cc(-c2ccccc2)n1O,-29.3%,i,16.4µM*,20.6µM*,i,?
CCCOc1ccc(N/C=C/C(=O)c2cc(OC)c(OC)c(OC)c2)cc1,-1.2%,i,23.1µM*,?,?,-1.9%
COC(=O)c1ccc2c(=O)n(Cc3ccc(C(=O)NC4CCCC4)cc3)c(=S)[nH]c2c1,4.6%,i,?,?,i,2.3%
COc1ccc(-c2nc3ccccc3s2)cc1NC(=O)c1ccc(C#N)cc1F,nt,i,nt,nt,i,nt
COc1cccc(Cn2c3ccc(NC(=O)CCc4ccc(F)cc4)cc3c(=O)n2C)c1,?,4.11µM*,3.66µM*,4.61µM*,?,4.11µM*
CC(C)CN(C(=O)COC(=O)c1c2c(nc3ccccc13)CCC2)c1c(N)n(Cc2ccccc2)c(=O)[nH]c1=O,0.2%,nt,?,?,nt,-18.9%
CC(=O)Nc1ccc(SCC(=O)c2ccc(Br)s2)cc1,25.9µM*,i,?,?,i,18.4µM*
COc1ccc(-c2noc3c2-c2nc(-c4c(F)cccc4F)sc2CC3)cc1,-11.2%,i,-21.9%,-16.9%,i,1.9%
Cc1cc(=O)n(C)c(=O)n1CCCCCOc1cccc([N+](=O)[O-])c1,0.9%,i,?,?,8.2µM*,6.1%
Cc1ccc(C)c(CSc2nnc3[nH]c(=O)cc(-c4ccccc4)n23)c1,nt,nt,-2.7%,-2.8%,nt,nt
COc1ccc(Cn2ccc3nc(C)c(C(=O)Nc4ccc(OC)cc4OC)cc3c2=O)cc1,nt,i,?,-14.2%,i,nt
O=C(c1ccc(Cn2cnnn2)cc1)N1CCCC(Nc2ccc(F)c(F)c2)C1 (stereo unspecified),-1.4%,i,-14.2%,-29.0%,i,-1.2%
O=C(CN1CCN(c2ccc(Cl)cc2)CC1)Nc1cccc(F)c1,-14.7%,?,?,-27.7%,?,-11.4%
O=[N+]([O-])c1c(O)c(Cl)cc(Cl)c1Cl (tested in a mixture with another compound),?,i,-17.2%,13.1%,i,?
CCN(CC)CCOCCOc1cc(C)c(Cl)c(C)c1,?,i,17.8µM*,23.1µM*,?,-6.8%
CC(C)Cn1c(=O)c2ccccc2n2c(CCC(=O)Nc3cccc(Cl)c3)nnc12,nt,nt,16.4µM*,?,nt,nt
O=C(Cn1c(-c2cccs2)cc2ccccc21)NCCCN1CCN(c2cccc(Cl)c2)CC1,nt,i,16.4µM*,?,i,nt

# Source: PubChem (National Center for Advancing Translational Sciences (NCATS))
